The results in this text go back to PubChem BioAssay (EPA / NIEHS).

What all share (conditions): mRNA level, 48 h; actives raise or lower the signal
Read-out in test [1]: Bcl-2 (BID) gene, BID (gene 637)
Briefly: LTEA_HepaRG_BID: Life Technologies and Expression Analysis (LTEA) Assay for Bcl-2 (BID) gene using HepaRG (AID 2283476). In a few lines: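 Duplicate 48 h treatments of HepaRG cells in serum-free induction medium spanned 100 uM downward in half-log steps, 0.5% DMSO. Transcript change quantified by qRT-PCR against three housekeeping genes, fitted up or down versus DMSO.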

Read-out in a further test: Caspase-3 (Homo sapiens) (UniProt P42574)
Briefly: LTEA_HepaRG_CASP3: Life Technologies and Expression Analysis (LTEA) Assay for cysteine-aspartic acid protease (CASP3) using HepaRG (AID 2283477). In a few lines:
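Expression of CASP3 was quantified by TaqMan qRT-PCR against three housekeeping genes (ACTB, GAPDH, POLR2A), bidirectionally versus 0.5% DMSO. HepaRG cultures received compounds in duplicate, top 100 uM with half-log steps, for 48 h in serum-free induction medium.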

Read-out in test [2]: Cytochrome P450 (CYP24A1), CYP24A1 (gene 1591)
Briefly: LTEA_HepaRG_CYP24A1: Life Technologies and Expression Analysis (LTEA) Assay for Cytochrome P450 (CYP24A1) using HepaRG (AID 2283478). In a few lines: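 mRNA of CYP24A1 quantified by TaqMan qRT-PCR (ACTB/GAPDH/POLR2A normalization) after 48 h chemical exposure of HepaRG cells, top concentration 100 uM, half-log steps, 0.5% DMSO vehicle, duplicates. Curves fitted bidirectionally against DMSO baseline.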

Read-out in test [3]: Cytochrome P450 (CYP1A2), CYP1A2 (gene 1544)
Briefly: LTEA_HepaRG_CYP1A2: Life Technologies and Expression Analysis (LTEA) Assay for Cytochrome P450 (CYP1A2) using HepaRG (AID 2283479). In a few lines:
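CYP1A2 transcript measured by TaqMan qRT-PCR against three housekeeping genes after 48-hour chemical exposure of HepaRG cells. Eight-point half-log series topping at 100 uM in 0.5% DMSO, duplicates; gain or loss fitted relative to vehicle.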

Read-out in test [4]: cysteine-aspartic acid protease (CASP8), CASP8 (gene 841)
Briefly: LTEA_HepaRG_CASP8: Life Technologies and Expression Analysis (LTEA) Assay for cysteine-aspartic acid protease (CASP8) using HepaRG (AID 2283480). In a few lines:
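CASP8 transcript measured by TaqMan qRT-PCR with ACTB/GAPDH/POLR2A normalization, after 48 h chemical exposure of HepaRG cells in serum-free induction medium. Eight concentrations, top 100 uM, half-log steps, 0.5% DMSO vehicle; fits in both directions versus DMSO.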

Read-out in test [5]: Cytochrome P450 (CYP2B6), CYP2B6 (gene 1555)
Briefly: LTEA_HepaRG_CYP2B6: Life Technologies and Expression Analysis (LTEA) Assay for Cytochrome P450 (CYP2B6) using HepaRG (AID 2283481). The essentials: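 CYP2B6 transcript level quantified by qRT-PCR against three housekeeping genes, fitted bidirectionally relative to DMSO. HepaRG cultures received chemicals for 48 h, 8-point half-log series from 100 uM in 0.5% DMSO, duplicate wells, serum-free induction medium.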

Read-out in test [6]: Cytochrome P450 2C19 (Homo sapiens) (UniProt P33261)
Briefly: LTEA_HepaRG_CYP2C19: Life Technologies and Expression Analysis (LTEA) Assay for CYP2C19 using HepaRG (AID 2283482). The essentials: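 CYP2C19 transcript levels by qRT-PCR, normalized to three housekeeping genes, in HepaRG cells after 48 h chemical exposure. Eight-point half-log series topping at 100 uM, 0.5% DMSO vehicle. Increases and decreases both fitted against DMSO.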

Read-out in the next test: CYP2C8 (gene 1558)
Briefly: LTEA_HepaRG_CYP2C8: Life Technologies and Expression Analysis (LTEA) Assay for CYP2C8 using HepaRG (AID 2283483). In a few lines: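 CYP2C8 expression measured by TaqMan qRT-PCR and normalized to three housekeeping genes. HepaRG cultures were treated for 48 h with an eight-point half-log series topping at 100 uM, vehicle 0.5% DMSO, duplicates; fitted both directions against DMSO.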

Read-out in the next test: CYP2C9 (gene 1559)
Briefly: LTEA_HepaRG_CYP2C9: Life Technologies and Expression Analysis (LTEA) Assay for CYP2C9 using HepaRG (AID 2283484). In a few lines: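 CYP2C9 transcript level, quantified by TaqMan qRT-PCR against three housekeeping genes, was fitted bidirectionally relative to 0.5% DMSO. HepaRG cultures were treated 48 h, in duplicate, at eight half-log concentrations topping at 100 uM.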

Read-out in a further test: CYP2E1 (gene 1571)
Briefly: LTEA_HepaRG_CYP2E1: Life Technologies and Expression Analysis (LTEA) Assay for CYP2E1 using HepaRG (AID 2283485). In a few lines:
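CYP2E1 transcript measured by Fluidigm qRT-PCR against three housekeeping genes in human HepaRG cells treated 48 h (top 100 uM, half-log steps, 0.5% DMSO vehicle). Gain or loss fitted relative to DMSO baseline.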

Read-out in a further test: CYP4A11 (gene 1579)
Briefly: LTEA_HepaRG_CYP4A11: Life Technologies and Expression Analysis (LTEA) Assay for CYP4A11 using HepaRG (AID 2283486). In a few lines: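 Readout is CYP4A11 transcript level by qRT-PCR, normalized to three housekeeping genes and fitted bidirectionally against 0.5% DMSO. Human HepaRG cells were treated 48 h, in duplicate, with an 8-point half-log series topping at 100 uM.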

Read-out in test [7]: Cytochrome P450 3A4 (Homo sapiens) (UniProt P08684)
Briefly: LTEA_HepaRG_CYP3A4: Life Technologies and Expression Analysis (LTEA) Assay for CYP3A4 using HepaRG (AID 2283487). The essentials: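 HepaRG, 48 h exposure, 8-pt CRC from 100 uM (half-log), 0.5% DMSO, duplicates; serum-free induction medium. Readout: CYP3A4 mRNA, qRT-PCR, ACTB/GAPDH/POLR2A normalization. Bidirectional fit vs DMSO.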

Read-out in test [8]: Pro-epidermal growth factor (Homo sapiens) (UniProt P01133)
Briefly: LTEA_HepaRG_EGF: Life Technologies and Expression Analysis (LTEA) Assay for Epidermal growth factor (EGF) using HepaRG (AID 2283489). In a few lines: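 EGF transcript measured by Fluidigm TaqMan qRT-PCR with three housekeeping genes for normalization, 48 h after dosing HepaRG cultures in duplicate (top 100 uM, half-log steps, 0.5% DMSO vehicle). Gain or loss relative to DMSO fitted.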

Read-out in test [9]: Early growth response protein 1 (EGR1) transcription factor, EGR1 (gene 1958)
Briefly: LTEA_HepaRG_EGR1: Life Technologies and Expression Analysis (LTEA) Assay for Early growth response protein 1 (EGR1) transcription factor using HepaRG (AID 2283490). In a few lines:
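EGR1 transcript levels quantified by qRT-PCR (Fluidigm arrays) against three housekeeping genes after 48 h chemical exposure of HepaRG cells. Eight-point half-log series topping at 100 uM, 0.5% DMSO vehicle, analyzed for gain or loss.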

Read-out in test [10]: Ezrin (EZR), EZR (gene 7430)
Briefly: LTEA_HepaRG_EZR: Life Technologies and Expression Analysis (LTEA) Assay for Ezrin (EZR) using HepaRG (AID 2283491). In a few lines: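 Read-out is EZR transcript level by qRT-PCR, normalized to three housekeeping genes and fitted bidirectionally against the DMSO control. Human HepaRG cells received test chemicals for 48 h at eight half-log concentrations up to 100 uM in 0.5% DMSO.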

Read-out in test [11]: Cytochrome P450 3A7 (Homo sapiens) (UniProt P24462)
Briefly: LTEA_HepaRG_CYP3A7: Life Technologies and Expression Analysis (LTEA) Assay for CYP3A7 using HepaRG (AID 2283492). The essentials:
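CYP3A7 transcript measured by qRT-PCR (ACTB, GAPDH, POLR2A normalization) after 48 h chemical exposure of HepaRG cells in duplicate. Eight half-log concentrations, maximum 100 uM, 0.5% DMSO vehicle; bidirectional curve fitting against DMSO baseline.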

Read-out in another test: CYP3A5 (gene 1577)
Briefly: LTEA_HepaRG_CYP3A5: Life Technologies and Expression Analysis (LTEA) Assay for CYP3A5 using HepaRG (AID 2283493). The essentials:
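mRNA levels were quantified by qRT-PCR on Fluidigm arrays and normalized to three housekeeping genes. Differentiated HepaRG cells received 48 h exposure (top 100 uM, half-log steps, 0.5% DMSO vehicle, duplicate); bidirectional fitting versus DMSO.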

Read-out in test [12]: Fatty Acid-Binding Protein 1 (FABP1), FABP1 (gene 2168)
Briefly: LTEA_HepaRG_FABP1: Life Technologies and Expression Analysis (LTEA) Assay for Fatty Acid-Binding Protein 1 (FABP1) using HepaRG (AID 2283494). In a few lines: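 FABP1 expression by TaqMan qRT-PCR, normalised to three housekeeping genes, in HepaRG cells after 48 h chemical treatment. Eight-point half-log series topping at 100 uM in 0.5% DMSO, duplicates; gain or loss fitted relative to vehicle.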

Read-out in test [13]: Cytochrome P450 4A22 (Homo sapiens) (UniProt Q5TCH4)
Briefly: LTEA_HepaRG_CYP4A22: Life Technologies and Expression Analysis (LTEA) Assay for Cytochrome P450 4A22 (CYP4A22) using HepaRG (AID 2283495). The essentials:
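Gene expression measured by qRT-PCR against three housekeeping genes (ACTB, GAPDH, POLR2A), with gain or loss fitted relative to 0.5% DMSO vehicle. HepaRG cultures received 48 h chemical treatment, top concentration 100 uM, half-log steps, duplicate wells.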

Read-out in test [14]: DNA damage-inducible transcript 3 (DDIT3), DDIT3 (gene 1649)
Briefly: LTEA_HepaRG_DDIT3: Life Technologies and Expression Analysis (LTEA) Assay for DNA damage-inducible transcript 3 (DDIT3) using HepaRG (AID 2283488). In a few lines:
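DDIT3 transcript was quantified by qRT-PCR with ACTB/GAPDH/POLR2A normalization after 48 h chemical treatment of differentiated HepaRG cells in 0.5% DMSO. Dosing was eight-point, half-log, top 100 uM, duplicate wells. Curves fitted bidirectionally versus DMSO.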

Active and inactive are the calls of the source. Rule for the calls: active = hit-call score of the fitted dose curve at least 0.9, where 1 is the maximum; inactive = score below 0.9.

Sequence of Cytochrome P450 3A7 (Homo sapiens) (P24462 whole entry, looked up): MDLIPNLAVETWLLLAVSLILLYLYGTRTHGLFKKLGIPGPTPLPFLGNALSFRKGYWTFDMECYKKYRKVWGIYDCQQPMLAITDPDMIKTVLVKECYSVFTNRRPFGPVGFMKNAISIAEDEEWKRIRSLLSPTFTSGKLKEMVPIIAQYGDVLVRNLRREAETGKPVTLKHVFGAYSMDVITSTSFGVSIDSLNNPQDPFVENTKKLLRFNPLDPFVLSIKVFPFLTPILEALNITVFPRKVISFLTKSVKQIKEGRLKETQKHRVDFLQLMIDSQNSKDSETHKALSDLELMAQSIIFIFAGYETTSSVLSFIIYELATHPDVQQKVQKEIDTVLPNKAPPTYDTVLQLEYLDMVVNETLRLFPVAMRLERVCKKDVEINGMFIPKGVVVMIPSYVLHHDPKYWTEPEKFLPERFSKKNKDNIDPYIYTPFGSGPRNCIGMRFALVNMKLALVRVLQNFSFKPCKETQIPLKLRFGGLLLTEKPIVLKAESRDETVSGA
Sequence of Cytochrome P450 2C19 (Homo sapiens) (P33261 whole entry, looked up): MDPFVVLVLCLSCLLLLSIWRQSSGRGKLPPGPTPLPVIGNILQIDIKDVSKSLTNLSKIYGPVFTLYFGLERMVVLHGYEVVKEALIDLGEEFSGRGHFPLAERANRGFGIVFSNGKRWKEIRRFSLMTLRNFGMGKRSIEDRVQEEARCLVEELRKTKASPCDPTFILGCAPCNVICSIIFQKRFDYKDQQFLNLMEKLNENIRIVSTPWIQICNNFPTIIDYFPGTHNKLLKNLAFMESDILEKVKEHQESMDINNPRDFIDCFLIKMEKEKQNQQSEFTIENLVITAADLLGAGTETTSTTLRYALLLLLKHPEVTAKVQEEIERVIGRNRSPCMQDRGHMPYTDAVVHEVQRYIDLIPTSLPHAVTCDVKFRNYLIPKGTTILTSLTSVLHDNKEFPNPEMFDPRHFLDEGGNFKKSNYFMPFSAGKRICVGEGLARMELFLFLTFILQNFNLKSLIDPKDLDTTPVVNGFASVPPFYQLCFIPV
Sequence of Caspase-3 (Homo sapiens) (P42574 whole entry, looked up): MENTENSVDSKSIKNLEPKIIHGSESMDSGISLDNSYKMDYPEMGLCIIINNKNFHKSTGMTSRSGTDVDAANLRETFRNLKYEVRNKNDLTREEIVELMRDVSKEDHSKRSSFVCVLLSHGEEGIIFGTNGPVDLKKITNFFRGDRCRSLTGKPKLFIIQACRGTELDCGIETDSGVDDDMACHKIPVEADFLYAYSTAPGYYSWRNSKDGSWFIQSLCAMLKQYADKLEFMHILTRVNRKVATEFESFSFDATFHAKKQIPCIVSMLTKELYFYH
Sequence of Cytochrome P450 3A4 (Homo sapiens) (P08684 whole entry, looked up): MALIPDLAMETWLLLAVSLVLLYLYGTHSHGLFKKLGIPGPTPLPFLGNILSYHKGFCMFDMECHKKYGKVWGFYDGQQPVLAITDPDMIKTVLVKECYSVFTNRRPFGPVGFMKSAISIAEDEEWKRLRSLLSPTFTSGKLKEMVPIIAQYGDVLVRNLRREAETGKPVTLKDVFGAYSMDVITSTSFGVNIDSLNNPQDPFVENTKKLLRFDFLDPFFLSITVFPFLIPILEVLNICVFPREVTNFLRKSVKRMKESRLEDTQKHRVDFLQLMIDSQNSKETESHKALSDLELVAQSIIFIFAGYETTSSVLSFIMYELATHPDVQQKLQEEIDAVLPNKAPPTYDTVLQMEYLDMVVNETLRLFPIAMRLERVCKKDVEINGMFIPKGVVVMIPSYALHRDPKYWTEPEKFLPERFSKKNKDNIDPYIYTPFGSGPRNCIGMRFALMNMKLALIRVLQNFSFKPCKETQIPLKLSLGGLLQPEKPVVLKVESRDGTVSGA

In the case of `COc1ccc2sc(C(=O)Nc3nnn[nH]3)c(OC(C)C)c2c1`, the result (in [1]; in the test with Caspase-3 (Homo sapiens); in [2]; with CYP2C8 (gene 1558); in the test with CYP4A11 (gene 1579); in [7]) was inactive. Moreover, the compound was called inactive (in test [10]; with CYP3A5 (gene 1577)). Besides, the AC50 in [3] was 15.8 µM (active); in test [4], 39.2 µM (active); in test [5] it was 87.1 µM (active); in [6], 87 µM (active); with CYP2C9 (gene 1559), 50 µM (active); in the test with CYP2E1 (gene 1571) it was 91.6 µM (active). The AC50 in test [8] is 22 µM (active); in test [9], 74.8 µM (active); in test [11], 87.2 µM (active); in test [12], 83.9 µM (active); in test [13], 1.17 µM (active).
In the case of `CCCCCCCCCCCCc1ccccc1`, the compound was classed as inactive (in [1]; with Caspase-3 (Homo sapiens); in [2]; in test [3]; in test [4]; in [5]). Moreover, the outcome (in test [6]; with CYP2C8 (gene 1558); with CYP2C9 (gene 1559); with CYP2E1 (gene 1571); with CYP4A11 (gene 1579); in test [7]) was inactive. Besides, the call (in test [14]; in test [8]; in test [9]; in test [10]; in test [11]; with CYP3A5 (gene 1577)) was inactive. Further, the result in test [12] and in test [13] was inactive.
For `COCCOc1cc2cc(C(=O)NC3CCN(C(C)C)CC3)n(CC(=O)Nc3ccc(Cl)cn3)c2cn1`, the outcome (in test [1]; in the test with Caspase-3 (Homo sapiens); in [2]; in test [4]; in test [8]; in test [9]) was inactive. Also, the compound was called inactive in [10]. The AC50 in test [3] was 2.12 µM (active); in test [5] it was 70.6 µM (active); in test [6], 66.8 µM (active); with CYP2C8 (gene 1558), 61.8 µM (active); in the test with CYP2C9 (gene 1559), 62.2 µM (active); with CYP2E1 (gene 1571), 52.6 µM (active). Moreover, the AC50 with CYP4A11 (gene 1579) was 69.7 µM (active); in test [7] it was 45 µM (active); in test [11] it was 72 µM (active); with CYP3A5 (gene 1577), 15.9 µM (active); in test [12], 34.9 µM (active); in [13], 76.7 µM (active).
Consider `Oc1ccc2c(c1)-c1ccccc1C2`, for which the compound was called inactive (in test [1]; with Caspase-3 (Homo sapiens); in [2]; in test [4]; in [6]; with CYP2C8 (gene 1558)). Moreover, the compound was called inactive (with CYP2C9 (gene 1559); with CYP2E1 (gene 1571); with CYP4A11 (gene 1579); in test [7]; in [8]; in test [9]). Also, the outcome (in test [10]; in [11]; in the test with CYP3A5 (gene 1577); in [12]; in [13]) was inactive. Besides, the AC50 in [3] is 21.4 µM (active); in test [5], 50 µM (active).

By AC50 is commonly meant the concentration giving half of the maximal activity seen.
